Assay outcomes deposited in PubChem by National Center for Advancing Translational Sciences (NCATS).
HEK293 tox: Cytotoxic Profiling in HEK 293 Cell Line of Diverse Libraries Using Quantitative High-Throughput Screening; actives 6.6% (n = 94,000); HEK 293 viability, ATP luminescence (CellTiter-Glo), 48-72 h; AID 1345083, 2018; Potency, µM (series often up to 115 µM), for the others: at the top dose activity change, negative = cytotoxicity, hits mostly inhibitors; note: nearly all actives have a fitted effect of over 60% in size
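Read-out: CellTiter-Glo ATP luminescence. Cells: HEK 293, 250 cells/well. Exposure: 48 or 72 hr, 37 degree Celsius.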
3T3 cytotox: Cytotoxic Profiling in NIH 3T3 Cell Line of Diverse Libraries Using Quantitative High-Throughput Screening | NIH 3T3 viability, CellTiter-Glo ATP luminescence, 48-72 h | Potency, µM (doses to about 96.7 µM), without a hit: at the highest dose activity change, negative = cytotoxicity, usual class: inhibitors | actives 4.3% (n = 94,000); note: nearly all actives have a fitted effect of over 55% in size
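Cytotoxicity is measured as loss of cellular ATP: NIH 3T3 cells (400/well) are exposed to compound for 48 or 72 hr at 37 °C, then CellTiter-Glo luminescence is imaged after 10 min at room temperature.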
FLuc inh: Firefly luciferase inhibition profiling of diverse chemical library using quantitative high-throughput screening; purified P. pyralis luciferase, luminescence, biochemical; actives 2.5% (n = 76,000); Luciferin 4-monooxygenase (Photinus pyralis), P08659; Potency, µM (titrated, usually from 115 µM), usual class: inhibitors; AID 1347043, 2019; note: nearly all actives have a fitted effect of over 65% in size
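Cell-free enzyme assay, 10nM P. pyralis luciferase, luciferin and ATP each at 10uM. Inhibition profiled over a 6-point titration, read as luminescence.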
hNpr1 antagonist: Natriuretic polypeptide receptor (hNpr1) antagonism - Primary qHTS. HEK293 hNpr1 GloSensor cGMP, ANP-stimulated luminescence. Potency, µM (series often up to 46.3 µM), inactives show at the highest dose activity change, negative = inhibition, hits mostly inhibitors. actives 1.6% (n = 76,000); calls by dose curve; note: nearly all actives have a fitted effect of over 60% in size
Target sequence (P16066 whole entry, looked up): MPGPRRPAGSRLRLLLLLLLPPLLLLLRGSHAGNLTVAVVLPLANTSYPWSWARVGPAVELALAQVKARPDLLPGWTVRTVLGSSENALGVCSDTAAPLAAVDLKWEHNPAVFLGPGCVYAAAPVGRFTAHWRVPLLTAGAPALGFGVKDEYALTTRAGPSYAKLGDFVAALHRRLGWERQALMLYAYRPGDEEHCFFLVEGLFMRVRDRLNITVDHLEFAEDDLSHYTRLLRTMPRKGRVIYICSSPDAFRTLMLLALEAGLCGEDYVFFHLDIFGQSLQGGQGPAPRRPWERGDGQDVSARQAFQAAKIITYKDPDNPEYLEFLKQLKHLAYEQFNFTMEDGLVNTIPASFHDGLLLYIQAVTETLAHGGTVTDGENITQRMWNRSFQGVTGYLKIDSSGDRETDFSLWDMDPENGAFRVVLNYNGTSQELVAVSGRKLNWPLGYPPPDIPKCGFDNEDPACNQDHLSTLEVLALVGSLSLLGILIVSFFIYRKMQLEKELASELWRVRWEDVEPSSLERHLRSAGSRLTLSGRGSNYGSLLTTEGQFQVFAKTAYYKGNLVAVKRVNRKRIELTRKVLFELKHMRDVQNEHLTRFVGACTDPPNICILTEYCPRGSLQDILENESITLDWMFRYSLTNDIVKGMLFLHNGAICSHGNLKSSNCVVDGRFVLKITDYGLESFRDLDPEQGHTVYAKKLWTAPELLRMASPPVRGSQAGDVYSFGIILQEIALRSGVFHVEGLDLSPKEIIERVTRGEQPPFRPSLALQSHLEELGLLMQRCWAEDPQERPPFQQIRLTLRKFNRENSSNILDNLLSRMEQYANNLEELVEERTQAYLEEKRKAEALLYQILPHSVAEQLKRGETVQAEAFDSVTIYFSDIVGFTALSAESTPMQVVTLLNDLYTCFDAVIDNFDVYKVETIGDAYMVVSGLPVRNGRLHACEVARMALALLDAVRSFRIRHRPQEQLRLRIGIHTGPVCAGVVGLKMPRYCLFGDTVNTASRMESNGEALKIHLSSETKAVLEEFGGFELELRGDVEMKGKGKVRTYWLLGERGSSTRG
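HEK293 cells stably expressing human Npr1 and cGMP GloSensor pGS-40F, loaded 2 h with 2% GloSensor reagent, given compound 30 min at room temperature. Luminescence read before and 20 min after 0.1 nM hNppA.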
Starred values were filed as active, the others as inactive; i = inactive; ? = inconclusive; nt = no result given; [ ] = dose if it differs, or a comment. Only some compounds are listed: those with a hit (about 11% of all), similar ones and a draw of the others. Unless noted, calls come from the whole dose curve; as a rule, active = well fitted curve in the direction sought with a large enough effect; inconclusive = small, poorly fitted or top-dose-only effect, or another doubt; inactive = no such curve, though single readings can be large; an effect the other way counts as inactive or inconclusive. % is set by controls: 0 for no effect and ±100 for the full control effect; potency is the fitted concentration of half-maximal effect.

SMILES	HEK293 tox	3T3 cytotox	FLuc inh	hNpr1 antagonist
Cc1noc(C)c1[S+](=O)([O-])N1CCC2(CC1)CC(c1cccc(C(F)(F)F)c1)=NO2	?	4.5µM*	nt	nt
COC1CCN(C(=O)Nc2ccccc2)CC(=O)N(C)c2ccccc21 (stereo not drawn)	-21%	?	nt	nt
C1=C(c2nc(-c3ccc(N4CCOCC4)cc3)cc3c2ccn3Cc2cccnc2)CCOC1	?	?	i	-2%
Cc1cccc(-c2noc([C@@H]3Cc4nc[nH]c4CN3C(=O)C3CCCCC3)n2)c1	?	?	56µM*	-1%[70.6 µM]
CCc1ccc(C(=O)N2CCC(c3cc(-c4cccc(OC)c4)n[nH]3)CC2)cc1	45µM*	?	i	?
COc1ccc(-c2ccc3c(c2)C(=O)N2CC[C@H](NS(=O)(=O)c4cccs4)[C@H]2C(=O)N3)cc1	22µM*	?	?	?
CCc1ccc(N2CC(c3noc(-c4ccc(OC)cc4OC)n3)CC2=O)cc1 (stereo not drawn)	?	?	i	-23%
COc1coc(C(=O)N2CCOCC2CC(=O)NC2CCCC2)cc1=O (stereo not drawn)	-34%	-16%	i	1%
O=C(NCc1ccccc1)c1nc2c(o1)CCN(CC1CCCC1)CC2	?	?	i	-4%[70.6 µM]
COc1ccc2ccc(OCc3nc(C(=O)N4CCCC(C)(CO)C4)co3)cc2c1 (stereo not drawn)	?	?	?	11µM*
COc1cccc(-c2cc(C3CCN(C(=O)Nc4ccc5c(c4)OCCO5)CC3)[nH]n2)c1	?	40µM*	25µM*	?
Cc1ccc(S(=O)(=O)N2c3ccccc3CC2c2nnc(C3CCOCC3)o2)cc1F (stereo not drawn)	25µM*	?	i	-8%
O=C1N[C@@H]2CCN(C(=O)c3ccc(C(F)(F)F)cc3)[C@@H]2C(=O)N1c1ccccc1	-6%[172 µM]	i	i	3%[70.6 µM]
O=C(Nc1ccc2ncnc(N3CCCCC3)c2c1)c1ccccc1	?	?	i	-29%
CCC1=C(C(=O)OC)C(c2cccc(C)c2)N2C(CC(=O)N3CCCCC3C)=CSC2=N1 (stereo not drawn)	45µM*	-20%	i	-19%
O=C(N1CCOc2ccc(CN3CCc4ccccc4C3)cc2C1)C1(c2ccccc2)CC1	45µM*	?	i	?
Cc1cc(Cl)ccc1OCC(=O)N1CCC2(CCCNC2=O)C1 (stereo not drawn)	-23%	-8%	i	13%
O=C(NCc1cccnc1)[C@@H]1C[C@H](c2ccc(F)cc2)N(Cc2ccccc2Cl)C1	?	?	i	-12%[70.6 µM]
CN(Cc1cccc(C(F)(F)F)c1)C(=O)Cc1cccc(Cl)c1	?	-20%	?	7%
O=C(N1CCC(N2CC(OCC3CC3)C23CCOCC3)CC1)C1(c2ccccc2)CC1 (stereo not drawn)	-2%	i	i	-4%
COc1ccc(C(=O)NC2CCN(c3nccc(Nc4ccccc4Cl)n3)CC2)cc1	-9%	?	nt	nt
COc1ccc(-c2cc(N3CCC(NC(=O)Cc4cccc(OC)c4)CC3)n[nH]2)cc1	?	?	i	-7%
C=CCO[C@@H]1CCN2C(=O)c3cc(-c4cc(Cl)ccc4OC)ccc3NC(=O)[C@H]12	63µM*	100µM*	i	-16%[70.6 µM]
C=CCN1CC2(CCC1=O)CCN(CC1CCCS(=O)(=O)C1)CC2 (stereo not drawn)	i	1%	i	6%
COc1ccc(-c2cc(N3CCCC(NC(=O)c4ccc(Br)o4)C3)n[nH]2)cc1 (stereo not drawn)	?	?	32µM*	-21%
COc1ccc(C(=O)NC2CCCN(c3ccc4nnc(-c5ccccc5)n4n3)C2)cc1 (stereo not drawn)	22µM*	?	nt	nt
COc1ccc(-c2cc(C[C@H]3CNCC[C@H]3CC(=O)NCc3ccccc3OC)no2)cc1	?	71µM*	i	-6%
O=C(Nc1cccc(Cl)c1F)N1CCCC(Cn2c(C3CC3)nc3cccnc32)C1 (stereo not drawn)	?	?	i	-14%
